Records with an inconclusive call do not appear. Active and inactive are the calls of the source. Unless noted, calls come from the whole dose curve; as a rule, active = well fitted cell-killing curve with a large enough effect; inconclusive = small, poorly fitted or top-dose-only effect, or effect the other way; inactive = no such curve, though single readings can be large or run the other way.
How the values were obtained:
[1] = Quantitative High-Throughput drug screen in 47 multiple myeloma cell lines against the NCATS MIPE library collection: PE2_PLB cell viability assay (AID 1919869); note: nearly all actives have a fitted effect of over 35% in size; note: potency is the fitted concentration of half-maximal effect
How it was run: (§1)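 Inhibition of viability over 48 h was scored by ATP content (CellTiter-Glo) in 500-cell wells. Zero and full viability were defined by media-only and DMSO-only wells.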

[2] = Quantitative High-Throughput drug screen in 47 multiple myeloma cell lines against the NCATS MIPE library collection: PCM6_Riken cell viability assay (AID 1919870); note: nearly all actives have a fitted effect of over 30% in size; note: potency is the fitted concentration of half-maximal effect
How it was run: as §1

[3] = Quantitative High-Throughput drug screen in 47 multiple myeloma cell lines against the NCATS MIPE library collection: RPMI8226_ATCC cell viability assay (AID 1919871); note: nearly all actives have a fitted effect of over 30% in size; note: potency is the fitted concentration of half-maximal effect
How it was run: as §1

[4] = Quantitative High-Throughput drug screen in 47 multiple myeloma cell lines against the NCATS MIPE library collection: OPM2_DSMZ cell viability assay (AID 1919872); note: nearly all actives have a fitted effect of over 30% in size; note: potency is the fitted concentration of half-maximal effect
How it was run: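 Inhibition of cell viability is measured here. Each line was plated at 500 cells per well, treated with MIPE 4.0 drugs, kept 48 hours at 37C, then assayed for ATP content by CellTiter-Glo luminescence.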

[5] = Quantitative High-Throughput drug screen in 47 multiple myeloma cell lines against the NCATS MIPE library collection: KMS11_JCRBsus cell viability assay (AID 1919873); note: nearly all actives have a fitted effect of over 50% in size; note: potency is the fitted concentration of half-maximal effect
How it was run: as §1

[6] = Quantitative High-Throughput drug screen in 47 multiple myeloma cell lines against the NCATS MIPE library collection: KMS28BM_JCRB cell viability assay (AID 1919874); note: nearly all actives have a fitted effect of over 35% in size; note: potency is the fitted concentration of half-maximal effect
How it was run: as §1

[7] = qHTS drug screen for cell cycle checkpoint inhibitors in PARPi-resistant BRCA-mutant ovarian cancer cell lines. (AID 1963452; calls by dose curve); details: PEO1/OlaR viability, CellTiter-Glo luminescence, 96 h, stronger effect = lower value
How it was run: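 PEO1, PEO4 and PEO1/OlaR ovarian cancer cells, 600 per well, exposed 96 h at 37C to a dilution series. Viability read by CellTiter-Glo luminescence, normalized to DMSO and empty wells; activity summarized as Z-AUC.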

[8] = qHTS for identification of novel therapeutic agents for treatment of microphthalmiaassociated transcription factor (MiT) renal cell carcinoma (RCC) (AID 1963991; calls by dose curve; note: potency is the fitted concentration of half-maximal effect); details: CellTiter-Glo, 48 h; for z-score: stronger effect = lower value
How it was run: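 Three TFE3-fusion RCC cell lines (UOK109, UOK124, UOK145), 500 cells/well, were exposed to the 1912-compound MIPE 4.0 library for 48 hours at 37 C. Viability was read by CellTiter-Glo luminescence, normalised to DMSO (100%) and empty wells (0%), with 11-concentration curve fits.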

[9] = measured here: PEO1 parental Z-AUC
[10] = TFE3-RCC UOK109 viability, measured here: UOK109 Z-AUC
[11] = TFE3-RCC viability, measured here: UOK124 Z-AUC
[12] = TFE3-RCC viability, measured here: UOK145 Z-AUC

Row | SMILES | Potency [1] | Potency [2] | Potency [3] | Potency [4] | Potency [5] | Potency [6] | Z-AUC [7] | Z-AUC [7, 9] | Z-AUC ([7]; measured here: PEO4 Z-AUC) | z-score [8, 10] | z-score [8, 11] | z-score [8, 12] | Potency ([8]; TFE3-RCC UOK109 viability, active = Z-AUC below -0.8 in all three lines)
1 | CC(C)(C)c1cc(C(C)(C)C)c(NC(=O)c2c[nH]c3ccccc3c2=O)cc1O | inactive | inactive | inactive | inactive | inactive | inactive | 1.31 (inactive) | 1.35 | 0.966 | 0.938 | 0.941 | 0.665 | 
2 | COCCOc1ccc2c(c1)ncn2-c1ccc2cccc(N3CCC(N)CC3)c2n1 | 0.372 µM (active) | 1.05 µM (active) | 26.4 µM (active) | 1.87 µM (active) |  | 16.6 µM (active) | 0.074 (inactive) | 0.935 | 0.806 |  |  |  | 
3 | COc1ccc(-n2nc(C(N)=O)c3c2C(=O)N(c2ccc(N4CCCCC4=O)cc2)CC3)cc1 | inactive | inactive | inactive | inactive | inactive | inactive | 1.05 (inactive) | 0.968 | 0.601 |  |  |  | 
4 | Cn1c(CNc2ccc(C(=N)N)cc2)nc2cc(C(=O)N(CCC(=O)O)c3ccccn3)ccc21 |  | inactive | inactive |  | inactive | inactive | 3.54 (inactive) | 3.55 | 3.92 | 1.13 | 1.05 | 1.25 | 
5 | CC(C)(C)c1cc(NC(=O)Nc2ccc(-c3cn4c(n3)sc3cc(OCCN5CCOCC5)ccc34)cc2)no1 | 0.148 µM (active) | inactive |  |  |  | inactive | 1.23 (inactive) | 0.804 | 0.987 |  |  |  | 
6 | Cn1c2cc(S(C)=O)sc2c2cnn(Cc3cccc(N)c3)c(=O)c21 (stereo not drawn) |  | inactive | inactive | inactive |  | inactive | 1.34 (inactive) | 0.817 | 0.912 |  |  |  | 
7 | C1Cc2[nH]nc(-c3nn[nH]n3)c2C1 | inactive | inactive |  |  |  | inactive | -0.759 (inactive) | -0.47 | -0.646 | -0.0239 | 0.708 | 0.169 | 
8 | COc1cccc(-c2ccc(NC(=O)C3=C(C(=O)O)CCC3)c(F)c2)c1 |  | 3.32 µM (active) | 13.2 µM (active) |  | 14.8 µM (active) | 18.7 µM (active) | 0.233 (inactive) | 0.433 | 0.985 |  |  |  | 
9 | C=CC(=O)N1CCC[C@@H](n2nc(-c3ccc(Oc4ccccc4)cc3)c3c(N)ncnc32)C1 |  |  | 20.9 µM (active) |  |  |  | 0.296 (inactive) | 0.501 | 0.517 |  |  |  | 
10 | CC(=O)SC[C@@H](C)C(=O)N1CCC[C@H]1C(=O)N[C@@H](Cc1ccccc1)C(=O)O | inactive | inactive | inactive |  | inactive | inactive | 0.0192 (inactive) | -0.242 | -0.303 |  |  |  | 
11 | COc1ccc(CC2SC(=O)NC2=O)cc1C(=O)NCc1ccc(C(F)(F)F)cc1 (stereo not drawn) |  | 7.43 µM (active) | inactive |  |  | inactive | 1.34 (inactive) | 1.11 | 1.12 |  |  |  | 
12 | Nc1cccc(-c2cc3c(Oc4cccc(O)c4)ncnc3[nH]2)c1 | 14.8 µM (active) | 16.6 µM (active) |  |  | 7.43 µM (active) | 20.9 µM (active) | -0.838 (inactive) | -0.58 | -0.859 |  |  |  | 
13 | Cc1c(C)n(Cc2ccc(-c3ccccc3C(=O)O)cc2)c2ccc(C(=O)N[C@@H](C)c3ccc([N+](=O)[O-])cc3)cc12 | 11.8 µM (active) |  | inactive | inactive | 18.7 µM (active) |  | 0.131 (inactive) | 0.774 | 0.226 |  |  |  | 
14 | N#Cc1c(O)c2c(-c3ccc(-c4ccccc4O)cc3)csc2[nH]c1=O | inactive | inactive | inactive | inactive | inactive |  | 0.825 (inactive) | 1.08 | 1.07 | 0.657 | 0.453 | 0.62 | 
15 | CS(=O)(=O)N1CCN(Cc2cc3nc(-c4cccc5[nH]ncc45)nc(N4CCOCC4)c3s2)CC1 |  |  | 0.264 µM (active) |  |  |  | 0.0585 (inactive) | 0.321 | 0.781 | -1.55 | -1.58 | -1.5 | 0.105 µM (active)
16 | CCCNC(=O)Nc1ccc(Oc2ncnc3cc(OC)c(OC)cc23)cc1Cl | inactive | inactive | 0.935 µM (active) |  |  |  | -0.498 (inactive) | -0.00236 | -0.53 | 0.0793 | -1.33 | -0.496 | 

— PubChem BioAssay (NCATS)
